Compound activity from PubChem BioAssay.
Hits are enriched below; roughly 2.4% of the tested compounds scored in any of these assays.
D2 ag-1: D2 dopamine receptor (human) agonism; HEK293 T-REx D2 cells, calcium flux agonist mode; activation, % at 2 µM; 340,000 tested, 0.53% active; AID 485358;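 active = activation over 3 SD above normal in the single-dose calcium agonist read, cut at about 30% in these data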
Target sequence (P14416 whole entry, looked up): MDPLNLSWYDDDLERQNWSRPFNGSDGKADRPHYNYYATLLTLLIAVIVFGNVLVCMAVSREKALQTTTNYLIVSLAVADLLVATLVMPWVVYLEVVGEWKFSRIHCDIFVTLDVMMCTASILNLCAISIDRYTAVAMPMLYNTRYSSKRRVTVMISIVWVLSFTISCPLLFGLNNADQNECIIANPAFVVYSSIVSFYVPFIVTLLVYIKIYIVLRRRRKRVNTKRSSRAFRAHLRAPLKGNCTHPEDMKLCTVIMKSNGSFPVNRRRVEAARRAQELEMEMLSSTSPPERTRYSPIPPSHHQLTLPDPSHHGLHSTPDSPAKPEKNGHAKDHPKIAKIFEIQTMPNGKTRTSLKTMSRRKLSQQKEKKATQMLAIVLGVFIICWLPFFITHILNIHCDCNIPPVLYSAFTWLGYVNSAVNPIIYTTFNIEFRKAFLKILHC
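Calcium-flux readout, 1 cycle/sec over 180 s following compound pin transfer, in inducible HEK293 Trex D2 cells (force-coupled); dopamine controls included. Positive calcium responses during this window marked compounds as potential agonists.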
D2 PAM-1: positive allosteric modulators of human D2 dopamine receptor | 340,000 tested, 0.34% active | P14416 | HEK293 T-REx D2, calcium flux, EC20 dopamine potentiation | potentiation, % at 10 µM;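 active = potentiation over 3 SD above the plate norm, cut at about 30% in these data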
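Primary screen. Calcium kinetics in induced HEK293 T-REx D2 cells: compound pre-addition 180 s, EC20 dopamine, 180 s more.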
D2 ag-2: agonists of human D2 dopamine receptor (beta-arrestin); P14416; DiscoveRx PathHunter D2 beta-arrestin, luminescence, 90 min; 100% = 57 uM dopamine signal; activation, % (concentration not given with the values); 360,000 tested, 0.084% active; in the data active = activation above about 40%; inconclusive = between about 15% and that limit
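DiscoveRx PathHunter D2 beta-arrestin cells (2,100/well) attached overnight, then compound-stimulated 90 min at 37 C in HBSS/10 mM HEPES/0.1% Tween-20 buffer; beta-galactosidase complementation read by luminescence after 1 h at ambient temperature. Dopamine 57 uM final (EC100) as control.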
D2 antag: antagonizes the human D2 dopamine receptor | P14416 | HEK293 TREx D2 cells, calcium flux, dopamine EC80 | inhibition, % at 10 µM | 340,000 tested, 2% active; in the data active = inhibition above about 30%; inactive = below that, where a call was filed
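Dopamine at EC80 is the agonist stimulus; test compounds precede it by 180 s. Calcium flux read kinetically in a force-coupled, inducible HEK293 T-REx D2 cell line.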
D2 PAM-2: potentiates the human D2 dopamine receptor allosterically | P14416 | DiscoveRx D2 beta-arrestin cells, luminescence, 90 min; 100% = 57 uM dopamine signal | potentiation, % (test concentration not listed) | 360,000 tested, 0.23% active | AID 624464; in the data active = potentiation above about 50%; inconclusive = mostly about 30% to 49%
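PathHunter beta-arrestin assay in DiscoveRx D2 cells. Compounds were added with an EC20 of dopamine (50 nM final) for 90 min at 37 deg C. Luminescence was read 1 h after detection reagent, with 57 uM dopamine as the EC100 control.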
Large screens that a line does not name were inactive.

CCOc1ccc(OCCSc2nc3ccccc3[nH]2)cc1	D2 PAM-1 32.2
CC(C)(CC(=O)O)Cc1nc(-c2ccc(Cl)cc2)no1	D2 antag 44
COc1ccc(S(=O)(=O)NCC(c2ccco2)N2CCN(c3ccccc3F)CC2)cc1C (stereo not given)	none (no result: D2 ag-2, D2 antag, D2 PAM-2)
O=C(Cn1nc(Cc2cccnc2)c2ccccc2c1=O)Nc1ccc(F)c(Cl)c1	none (no result: D2 ag-2, D2 antag, D2 PAM-2)
CC(=O)Nc1cccc(C(=O)OCC(=O)c2ccccc2Cl)c1	D2 antag 41.1
CC(=O)OC1C(N2CCCCC2)c2c(ccc(/C=C/C(=O)N3CCCCC3)c2O)OC1(C)C (stereo not given)	D2 antag 30.4
CCN1CCN(c2nc(Nc3ccc(OC)cc3)nc(N)c2[N+](=O)[O-])CC1	D2 antag 41
O=C(CN1CCN(Cc2ccccc2)CC1)NC(=O)NC1CCCCC1	none
C/C(=N\OCc1ccc(C#N)cc1)c1ccccc1	none
COc1c(C)cccc1C(=O)Nc1ccc(Cl)c(-c2nc3cc(C)ccc3o2)c1	none (no result: D2 ag-2, D2 antag, D2 PAM-2)
Cc1cccc2c1N(CCOc1ccccc1Cl)C(=O)C2=O	D2 antag 30
COC(=O)NC1(C(F)(F)F)C(=O)NC(C)=C1C(=O)OC (stereo not given)	D2 PAM-1 38.7
CC1=C(c2ccc(C(C)C)cc2)S(=O)(=O)NC1=NCc1ccccc1Br	none (no result: D2 ag-2, D2 antag, D2 PAM-2)
CCN(C(=O)Cc1c(C(=O)O)[nH]c2ccccc12)c1ccc(OC)cc1	D2 antag 53
COc1cc(S(=O)(=O)NCc2ccc3c(c2)OCO3)c(OC)cc1C	none
O=C(CSc1nnc(CNC(=O)c2ccccc2)n1-c1cccc(Cl)c1)Nc1ccccc1F	none (no result: D2 ag-2, D2 antag, D2 PAM-2)
Cc1nnc(SCC(=O)NCCN2C(=O)CSC2=O)n1-c1ccccc1	D2 antag 46.7
COc1ccc(C)c(NC(=O)NCCc2cnc[nH]2)c1	D2 antag 37.7
COc1cccc(N2CCN(Cc3ncc(-c4ccccc4)o3)CC2)c1	D2 antag 48
COc1ccc(N2CCN(C(=O)COC(=O)c3cccc(S(=O)(=O)Nc4cccc(C)c4)c3)CC2)cc1	D2 antag 40.2
Cc1c(Cl)c(C(F)(F)F)nn1CC(=O)NCc1ccco1	D2 antag 39.9 (no result: D2 PAM-1)
CCn1c(COc2ccccc2)nnc1SCC(=O)Nc1cc(OC)ccc1OC	none (no result: D2 ag-1, D2 PAM-1, D2 antag)
N/C(Cc1ccc(Cl)cc1Cl)=N\OC(=O)c1ccccc1F	D2 PAM-2 61.3
C=CCC(CC=C)(CNC(=O)C(=O)Nc1cccc(C(F)(F)F)c1)c1ccccc1	none (no result: D2 ag-2, D2 antag, D2 PAM-2)
Cc1ccc(NC(=O)Cn2nc(C)c3nn(-c4ccc(Cl)cc4)c(C)c3c2=O)cc1C	none (no result: D2 ag-2, D2 antag, D2 PAM-2)
Cc1cc(C)cc(N(C(=O)c2sc(C)nc2C)C(C(=O)NCc2ccco2)c2ccccc2)c1 (stereo not given)	none
COc1cccc(C2=NOC(C(=O)Nc3ccc4c(c3)OCO4)C2)c1OC (stereo not given)	D2 antag 60
CC(=O)c1c(C)[nH]c(C(=O)COC(=O)C2CC2)c1C	D2 antag 32
Cc1ccc(C)c(CN2CCC(CNC(=O)Nc3ccc(C)c(C)c3)CC2)c1	none
COc1ccc(C2CC(c3ccccc3)n3nnnc3N2)cc1 (stereo not given)	none
Cc1ccc(Cn2c(CCCNC(=O)c3ccco3)nc3ccccc32)cc1	none (no result: D2 ag-2, D2 antag, D2 PAM-2)
CC(C)Cc1nnc(NC(=O)c2cc(-c3ccncc3)nc3ccccc23)s1	none
CCc1nn(C(CC)C(=O)NCCCN2CC(C)CC(C)C2)c(=O)c2cc3oc(C)cc3n12 (stereo not given)	D2 antag 63.7
CCOC(=O)c1cc(-c2ccccc2)n(-c2cccc(C(=O)Nc3cccc(F)c3)c2)c1C	none (no result: D2 ag-2, D2 antag, D2 PAM-2)
Cc1ccc2c(c1)C1CN(C)CCC1N2S(=O)(=O)c1ccc(C#N)cc1 (stereo not given)	D2 antag 40
Cc1ccc2c(c1)C1CN(C)CCC1N2C(=O)c1ccccc1NS(=O)(=O)c1ccc(F)cc1 (stereo not given)	none
Fc1ccc(Nc2nc3ccccc3s2)cc1	D2 antag 33
O=c1c(CN2CCN(Cc3ccccc3F)C(CCO)C2)coc2ccccc12 (stereo not given)	none
Cc1cc(C)c(/C=C/c2onc(C)c2S(=O)(=O)N2CCC(C(=O)N3CCN(c4ccccc4)CC3)CC2)c(C)c1	none (no result: D2 ag-2, D2 antag, D2 PAM-2)
COc1ccccc1N1CCN(C2CCCN(C(=O)c3ccoc3C)C2)CC1 (stereo not given)	D2 antag 30.6
CCOc1ccc(C(=O)NCC(c2cccs2)N(C)C)cc1OCC (stereo not given)	D2 antag 50.8
Cc1ccc(-n2c(=O)c3oc4ccccc4c3n(Cc3ccccc3F)c2=O)cc1C	none (no result: D2 ag-2, D2 antag, D2 PAM-2)
COc1cc(NC(=O)c2nn(C)c3c2CS(=O)(=O)c2ccccc2-3)cc(OC)c1	none
CCC(C)NC(=O)c1cn(CC)c2ccc(S(=O)(=O)N3CCc4ccccc4C3)cc2c1=O (stereo not given)	none (no result: D2 ag-2, D2 antag, D2 PAM-2)
COc1ccc(N2CCN(c3nc4ccc(C)cc4n4nnnc34)CC2)cc1	none (no result: D2 ag-2, D2 antag, D2 PAM-2)
COc1ccc(-n2nc([N+](=O)[O-])c(=NCCc3cccc(C)c3)n2O)cc1	D2 PAM-2 65
Cc1nn(Cc2ccc([N+](=O)[O-])cc2)c(=O)n1-c1ccc(F)cc1	none
Cc1ccc(SCC(=O)Nc2ccc(N3CCN(C)CC3)c(F)c2)c(C)c1	D2 PAM-2 57.4
CCOC(=O)C1CCC(CN(Cc2c(Cl)cccc2Cl)S(=O)(=O)c2ccc(F)cc2)CC1 (stereo not given)	none (no result: D2 ag-2, D2 antag, D2 PAM-2)
O=S(=O)(/C=C/c1ccccc1)Nc1ccc2c(c1)OCO2	D2 antag 34.3
CCOC(=O)CC1=C(C#N)C(c2cccnc2)C(C(=O)OCC)=C(N)O1 (stereo not given)	D2 antag 38
CCC(C)NCCCOc1cc(Cl)ccc1Cl (stereo not given)	D2 antag 80.0
CN(C(=S)Nc1cccnc1)c1ccc(O)cc1	D2 PAM-2 64 (no result: D2 ag-1, D2 PAM-1, D2 antag)
O=C(O)CNC(=O)c1ccccc1NC(=O)c1ccco1	none
CC(C)N(Cc1ccccc1)C(=O)CC(=O)N(Cc1ccccc1)C(C)C	D2 PAM-1 35
COc1ccc(NS(=O)(=O)c2ccc3c(c2)CC(C)N3C(C)=O)c(OC)c1 (stereo not given)	none (no result: D2 ag-1, D2 ag-2, D2 antag, D2 PAM-2)
Cc1ccc(S(=O)(=O)Nc2ccc3c(c2)nc(CCN2CCOCC2)n3C)cc1	none
OC(COc1ccc(F)cc1Cl)CN1CCC(Cc2ccccc2)CC1 (stereo not given)	none
Cc1cccc(CNC(=O)CCCn2c(=O)c3cccn3c3ccc(F)cc32)c1	none (no result: D2 ag-2, D2 antag, D2 PAM-2)
